Compounds with a hit are over-represented: about 2.8% of the library has one in this group of screens.
PI5P4Ka inh: PI5P4K alpha (human) kinase inhibition | P48426 | PI5P4Kalpha enzyme, ADP-Glo luminescence, 60 min; hits give low values | max response, % | 330,000 compounds, 1.2% hits; active means max response of -50% or lower; inconclusive means between -30% and -50%; inactive means -30% or higher; further: value at the top dose of about 77 µM; on the % scale 0 is the no-effect control and ±100 the full control effect
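Quantitative HTS of the MLSMR library against PI5P4Kalpha with substrate. ATP added last at 5 microM final; room temperature, 60 minutes. Remaining ATP depleted, ADP converted and read as luminescence.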
POLK inh: inhibitors of human DNA polymerase kappa; Potency, µM (titrated, usually from 107 µM), inactives show at the highest dose activity, negative = inhibition, hits mostly inhibitors; Q9UBT6; 400,000 compounds, 0.53% hits; purified Pol kappa, fluorescent DNA synthesis assay, 10 min; AID 588579; further: potency means the concentration at half of the fitted maximal effect; on the % scale 0 is the no-effect control and ±100 the full control effect
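Fluorescent qHTS in 1536-well format: enzyme (10 nM) and compound sat 15 min at room temperature before 50 nM substrate (final) was added. Signal taken at 0 and 10 min; no-enzyme buffer wells were negative controls.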
WRN inhibitor: WRN helicase (human) inhibition | 360,000 compounds, 0.46% hits | Q14191 | WRN helicase unwinding, fluorescent forked duplex, kinetic | Potency, µM (top dose mostly 114 µM), without a hit: at the top dose activity change, negative = inhibition, usual class: inhibitors | AID 651768; further: potency means the concentration at half of the fitted maximal effect; on the % scale 0 is the no-effect control and ±100 the full control effect; nearly all actives have a fitted effect of over 55% in size
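Kinetic red-fluorescence monitoring (525/598 nm) tracks WRN helicase activity after 100 nM fluorophore-quencher forked duplex and 2 mM ATP are added to 20 nM enzyme pretreated 15 min at room temperature with compound.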
POLB inh: DNA polymerase beta (human) inhibition. Pol beta primer extension/strand displacement, fluorescence kinetic. Potency, µM (highest dose often 114 µM), for inactives: top-dose activity change, negative = inhibition, hits mostly inhibitors. 340,000 compounds, 1.3% hits. P06746. AID 485314; further: potency means the concentration at half of the fitted maximal effect; on the % scale 0 is the no-effect control and ±100 the full control effect
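Enzyme-only controls used 10 nM Pol beta; buffer lacking enzyme served as negative control. Compound preincubated 15 min, then 50 nM substrate added; 0 and 10 min reads at room temperature.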
Pol iota inh: blocks human DNA polymerase iota activity | Q9UNA4 | Pol iota fluorescent replication assay, 10 min | Potency, µM (series often up to 115 µM), for inactives: at the highest dose activity, negative = inhibition, usual class: inhibitors | 390,000 compounds, 1% hits; further: potency means the concentration at half of the fitted maximal effect
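Fluorescent replication assay read twice, at 0 min and 10 min after adding 50 nM (final) substrate. Enzyme (10 nM) and compounds were first incubated 15 min at room temperature; enzyme-free buffer wells were negative controls.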
Pol eta inh: inhibitors of human DNA polymerase eta | Q9Y253 | recombinant Pol eta, fluorescent DNA replication assay | Potency, µM (series often up to 114 µM), for inactives: at the highest dose activity change, negative = inhibition, most hits filed as inhibitors | 390,000 compounds, 1.2% hits; further: potency means the concentration at half of the fitted maximal effect; on the % scale 0 is the no-effect control and ±100 the full control effect
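Pol eta at 10 nM preincubated with compounds 15 min at room temperature; reaction started with fluorescent substrate (50 nM final) and read kinetically at 0 and 10 min.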
* marks the source's active call; other numbers are inactive results; ? = inconclusive; / = not tested or not shown; [ ] = another dose, or the depositor's remark. Unless noted, the call rests on the fitted dose curve; in most records, active means well fitted curve in the direction sought with a large enough effect; inconclusive means small, poorly fitted or top-dose-only effect, or another doubt; inactive means no such curve, though single readings can be large; an effect the other way counts as inactive or inconclusive.

SMILES	PI5P4Ka inh	POLK inh	WRN inhibitor	POLB inh	Pol iota inh	Pol eta inh
Nc1nc(SCC(=O)c2ccc(F)cc2)n[nH]1	-55*	-18%	-11%	-8%	-29%	?
Cc1ccc(N2CCN(C(=O)c3cnn(-c4ccc(F)cc4F)c3C3CCN(C(=O)OC(C)(C)C)CC3)CC2)c(C)c1	/	-15%	/	5%	25%	-17%
COC(=O)CCCC1=CC2=CC(=O)C(C)(OC(=O)c3cccs3)C(=O)C2=CN1CCCCO (stereo unspecified)	1	-7%	3%	13%	22µM*	-13%
CC(=O)OCC1=C(C(=O)O)N2C(=O)C(NC(=O)CCn3nc(C(F)(F)F)c(Br)c3C3CC3)C2SC1 (stereo unspecified)	2	-12%	-4%	26%	37%	-16%
C[S+](C)CC(=O)c1ccc2ccccc2c1	/	-38%	/	/	?	/
COc1ccc(C(=O)N(c2ccc(OC)cc2)S(=O)(=O)c2cccs2)cc1	0	-15%	-7%	-13%	3%	-19%
CCc1cc2cc(C(=O)Nc3ccccc3F)sc2s1	/	-8%	-12%	-13%	-25%	3%
Cc1ccnc(SCC(=O)Nc2sc3c(c2C#N)CCCC3)n1	2	-7%	-2%	-1%	0%	-15%
COc1ccc([C@H]2CC(=O)c3c(O)cc(O)cc3O2)cc1O	-5	0%	-4%	-20%	44%	-21%
CC(/C=N/NC(=O)c1n[nH]c2c1CCC2)=C\c1ccccc1	5	-11%	-1%	5%	16%	7%
Cc1cc(N)cc(C)c1-c1c(Br)cc(N)cc1Br	5	-8%	-3%	/	14%	-25%
COc1cc(C2NC(=O)C(C#N)=C(S)N2c2ccccc2)ccc1OC(C)C (stereo unspecified)	-21	-12%	-11%	-1%	28µM*	2%
O=C(CSc1nc2ccccc2c2nc3ccccc3n12)NCc1ccco1	-19	?	-24%	8.9µM*	?	?
COc1ccccc1-c1nn2c(-c3ccco3)nnc2s1	/	-15%	-16%	14µM*	?	-10%
CCOCCCNc1nc(C)nc2c1nnn2Cc1c(F)cccc1Cl	7	2%	-9%	-23%	-3%	-9%
CCc1cccc(CC)c1-n1c(SCC(=O)N2CCCc3ccccc32)nc(O)cc1=O	-18	45µM*	-16%	/	?	-16%
O=C(/C=C/c1ccco1)NCCc1ccccc1	-18	-18%	-4%	13%	27%	9%
Cc1cc(Br)cc2c1N(Cc1ccccc1OC(C)C)C(=O)C2=O	/	-9%	/	4%	?	/
COc1ccccc1N(CC(=O)N/N=C(\C)c1ccc(F)cc1)S(=O)(=O)c1ccccc1	-4	-6%	7%	/	2%	0%
COc1ccc2ccc3c(c2c1)N=C[C@]1(O3)N(C)c2ccccc2C1(C)C	?	-8%	11µM*	14%	?	71µM*
Cc1ccc2[nH]c3nc(N/N=C/c4cccc(O)c4)nnc3c2c1	2	-6%	-35%	5µM*	?	-9%
COc1cc(OC)cc(C(=O)Nc2nnc(NC(=S)Nc3ccccc3)s2)c1	-55*	79µM*	?	-3%	5%	?
CCCC(=O)OCCNc1cc(Sc2nc3ccccc3[nH]2)c2nonc2c1[N+](=O)[O-]	-25	-13%	40µM*	6%	?	?
c1coc(CNc2nc(-c3cccs3)cs2)c1	2	-8%	-9%	20µM*	173%	-22%
CC(=O)c1ccc(C(=O)N2CCC(n3nccc3NC(=O)C3CC3)CC2)cc1	2	-7%	-16%	35%	15%	-22%
NC(=O)[C@@H]1CCCCNc2c(I)cc([N+](=O)[O-])cc2C(=O)N[C@@H](CCC(=O)O)C(=O)N[C@@H](CO)C(=O)N1	-25	50µM*	?	0%	18µM*	6.3µM*

Compound activity deposited in PubChem BioAssay by National Center for Advancing Translational Sciences (NCATS).
